This note sets out measurements from PubChem BioAssay (Tox21).

Test [1] in a line: Nuclear factor erythroid 2-related factor 2/antioxidant responsive element (Nrf2/ARE) small molecule agonists: qHTS cell viability counter screen in human keratinocytes (AID 1919968; active = well fitted curve in the direction sought with a large enough effect in the repeat runs; an effect the other way counts as inactive or inconclusive; also: nearly all actives have a fitted effect of over 55% in size). In outline:
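HaCaT ARE reporter line, 1,500 cells/well; 5 h settle, 37 C/5% CO2; cpd in DMSO pinned; 23 h exposure; CellTiter-Fluor, 1 h; fluorescence.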

A short description of test [2]: Nuclear factor erythroid 2-related factor 2/antioxidant responsive element (Nrf2/ARE) small molecule agonists: luciferase reporter gene qHTS assay in human keratinocytes (AID 1919969). Also: nearly all actives have a fitted effect of over 35% in size. Also: potency is read from the fitted curve at half-maximal effect.
Test [3] deals with Gonadotropin-releasing hormone receptor (Homo sapiens) (UniProt P30968). The test can be described thus: Human gonadotropin-releasing hormone receptor (GnRHR) small molecule agonists, calcium flux assay in GnRHR-HEK293 cells (AID 1920063). Also: nearly all actives have a fitted effect of over 35% in size. Summed up:
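GnRHR-HEK293, 1500 cells/well, 18 h 37 C/5% CO2; Ca dye 1 h 37 C; cpd pinned (DMSO), agonist mode; kinetic FL 480/540, 3 min, 1 s reads; 15 conc, n=3.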

Test [4] deals with KiSS-1 receptor (Homo sapiens) (UniProt Q969F8). Kind of test: Human kisspeptin (KISS1R) small molecule agonists, calcium flux assay in KISS1R-HEK293 cells (AID 1920064; active = well fitted curve in the direction sought with a large enough effect in the repeat runs; an effect the other way counts as inactive or inconclusive). In outline:
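Stable human KISS1R HEK293 line; 18 h plating, 37 C/5% CO2; calcium dye 1 h 37 C; compound pin transfer; kinetic fluorescence Ex/Em 480/540, 3 min.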

A short description of test [5]: G protein-coupled receptor (GPCR) small molecule agonists, calcium flux assay: HEK293 wild type cell line counter screen (AID 1920065). In outline: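 Kinetic fluorescence at Ex/Em 480/540, recorded every second over 3 min, served as the read-out after compound addition. Each compound was tested at 15 concentrations in triplicate on cells pre-loaded with calcium dye for 1 h.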

Test [6] is described as follows: p53 small molecule agonists, cell-based qHTS assay with human liver microsomes (AID 1963577). Summed up: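 Fluorescence of the beta-lactamase reporter in p53RE-bla cells, detected with LiveBLAzer substrate (2 h, room temperature, dark), served as the read-out after 16 h compound exposure at 37 C with human liver microsomes and NADPH, each 0.5 mg/mL final.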
The nature of test [7]: p53 small molecule agonists, cell-based qHTS assay with rat liver microsomes (AID 1963578). Summed up: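 Cells carrying a p53 response element–beta-lactamase reporter were plated and rested 5 h, then dosed with compound in DMSO plus rat liver microsomes and NADPH, each at 0.5 mg/mL final. After 16 h at 37 C, LiveBLAzer substrate was added for 2 h.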
A short description of test [8]: p53 small molecule agonists, cell-based qHTS assay with human liver microsomes: qHTS cell viability counter screen (AID 1963579). Also: nearly all actives have a fitted effect of over 45% in size. Summed up: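 Cytotoxicity counter screen: p53RE-bla, 4,000 cells/well; 5 h settle, 37 C/5% CO2; cpd + HLM 0.5 mg/mL + NADPH 0.5 mg/mL (final); 16 h, 37 C; CellTiter-Glo, 30 min RT, luminescence.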
The nature of test [9]: p53 small molecule agonists, cell-based qHTS assay with rat liver microsomes: qHTS cell viability counter screen (AID 1963580). Also: nearly all actives have a fitted effect of over 45% in size. Summed up: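 Intracellular ATP, by CellTiter-Glo luminescence, defines viability. HCT-116 p53RE-bla cells, 4,000 per well, were compound-treated in the presence of rat liver microsomes and NADPH for 16 h at 37 C.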
Test [10] is described as follows: p53 small molecule agonists, cell-based qHTS assay: qHTS cell viability counter screen (AID 1963581). Also: nearly all actives have a fitted effect of over 45% in size. Summed up: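 HCT-116 p53RE-bla cells, 4,000/well, plated 5 h before compound pin transfer; 16 h at 37 C; bla substrate 2 h RT; then CellTiter-Glo, 30 min RT, luminescence.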
A short description of test [11]: p53 small molecule agonists, cell-based qHTS assay (AID 1963582; active = well fitted activation curve with a large enough effect in the signal ratio in the repeat runs, not every such curve was filed as active; the % refers to the signal ratio). Summed up: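 Reporter line: p53RE-bla. Pre-incubation 5 h, 37 C, 5% CO2; compound (DMSO, pin tool) 16 h, 37 C; B/G FRET substrate 2 h RT; fluorescence intensity read.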
Test [12] concerns the target 5-hydroxytryptamine receptor 2A (Homo sapiens) (UniProt P28223). The test can be described thus: 5-hydroxytryptamine receptor 2A (HTR2A) small molecule antagonists, cell-based qHTS assay (AID 1963586). Also: nearly all actives have a fitted effect of over 45% in size. Summed up: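 Antagonist-mode intracellular calcium assay: DOI (4 nM) added after 5 min compound pre-incubation at room temperature to dye-loaded HTR2A-CHO cells. Fluorescence followed for 3 min, sampled every second.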

The target is the same in test [13]. Kind of test: 5-hydroxytryptamine receptor 2A (HTR2A) small molecule agonists, cell-based qHTS assay (AID 1963587). Also: nearly all actives have a fitted effect of over 30% in size. In outline:
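Kinetic calcium-flux fluorescence (2 min, 1 sec intervals) after compound addition in agonist mode. HTR2A-CHO cells were cultured 18 h, then dye-loaded 1 h at 37 C.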

In test [14] the target is Muscarinic acetylcholine receptor M1 (Homo sapiens) (UniProt P11229). Kind of test: Cholinergic receptor muscarinic 1 (CHRM1) small molecule antagonists, cell-based qHTS assay (AID 1963588). Also: nearly all actives have a fitted effect of over 40% in size. Summed up: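 CHRM1-CHO calcium-flux assay, antagonist mode. Cells were seeded 18 h, dye-loaded 1 h at 37 C and given compound for 5 min at RT, then acetylcholine was added at 50nM. FDSS fluorescence was read 3 min; 15 concentrations, three runs.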

Test [15] shares this target. The test can be described thus: Cholinergic receptor muscarinic 1 (CHRM1) small molecule agonists, cell-based qHTS assay (AID 1963589). Also: nearly all actives have a fitted effect of over 35% in size. In outline:
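Human M1 in stable CHO line; 18 h plating, 1 h dye load 37 C; cpd added (agonist mode); Ca2+ fluorescence kinetic read, 1 s intervals; 15 conc, 3 runs.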

Test [16] can be described thus: cAMP Responsive Elements (CRE) small molecule agonists, cell-based qHTS assay (AID 1963590). In outline: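 HEK 293T CRE-bla, 2,000 cells/well, 18 h preincubation 37 C/5% CO2; cpds (DMSO) pinned, 3 h; LiveBLAzer B/G FRET substrate, 2 h RT.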
The target of test [17] is Beta-2 adrenergic receptor (Homo sapiens) (UniProt P07550). Kind of test: Adrenergic beta2 receptor (ADRB2) small molecule antagonists, cell-based qHTS assay (AID 1963592). Also: series mostly up to about 92 µM; nearly all actives have a fitted effect of over 50% in size. Summed up: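 Cells (CHO, stable ADRB2 overexpression) incubated 18-20hr at 37C; compounds added from DMSO; agonist mix (1nM isoproterenol, 100uM IBMX, 25uM Ro-20-1724) added; 0.5hr RT; d2-cAMP and anti-cAMP-cryptate added; 1hr RT; 665/615 nm read.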

Test [18] addresses D(2) dopamine receptor (Homo sapiens) (UniProt P14416). The test can be described thus: Dopamine D2 receptor (DRD2) small molecule agonists, cell-based qHTS assay (AID 1963594). Also: nearly all actives have a fitted effect of over 35% in size. Summed up: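 cAMP accumulation in DRD2-HEK293 cells measured by HTRF after 1 h detection; compounds added 10 min before NKH477 (200nM […]) forskolin-analogue stimulation, 30 min at room temperature, with Ro20-1724 present at 0.1 mM final.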

Test [19] shares this target. The test can be described thus: Dopamine D2 receptor (DRD2) small molecule antagonists, cell-based qHTS assay (AID 1963595; active = well fitted inhibition curve with a large enough effect in the signal ratio in the repeat runs, with a control signal flat; the % refers to the signal ratio). Summed up: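 HEK293 cells stably expressing DRD2, preincubated with 0.1 mM Ro20-1724 and compounds 10 min, were stimulated with 200 nM NKH477 plus 12 nM quinpirole for 30 min at room temperature; cAMP measured by HTRF (665/620 nm).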
A short description of test [20]: cAMP Responsive Elements (CRE) small molecule antagonists, cell-based qHTS assay (AID 1963591; active = well fitted inhibition curve with a large enough effect in the signal ratio in the repeat runs, not every such curve was filed as active; the % refers to the signal ratio). Summed up: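 Beta-lactamase reporter read by FRET substrate (LiveBLAzer B/G) after 2 h at room temperature. CRE-bla HEK293T cells had received compound plus 0.25 uM (final) NKH477 for 3 h at 37 °C.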

Several values for one entry are separate records, joined by “and”; a condition that tells them apart may be missing. Equal entries are not always repeated. Inconclusive results are not listed. A structure can be active in one record and inactive in another. Activity calls are given as the source filed them. Unless noted, calls follow the shape of the full dose curve.

D(2) dopamine receptor (Homo sapiens), sequence (P14416 whole entry, looked up): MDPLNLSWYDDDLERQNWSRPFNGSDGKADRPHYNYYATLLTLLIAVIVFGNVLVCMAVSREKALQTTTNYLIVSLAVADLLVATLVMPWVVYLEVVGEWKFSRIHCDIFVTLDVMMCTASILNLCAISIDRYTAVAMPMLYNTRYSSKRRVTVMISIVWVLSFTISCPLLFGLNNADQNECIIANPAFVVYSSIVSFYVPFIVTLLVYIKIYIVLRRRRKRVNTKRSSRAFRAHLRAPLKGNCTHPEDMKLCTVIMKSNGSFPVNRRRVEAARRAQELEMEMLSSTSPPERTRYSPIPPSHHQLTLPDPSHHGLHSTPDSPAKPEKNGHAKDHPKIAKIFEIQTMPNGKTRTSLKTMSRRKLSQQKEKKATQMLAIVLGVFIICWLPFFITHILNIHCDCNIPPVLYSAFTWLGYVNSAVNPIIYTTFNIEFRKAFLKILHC
Gonadotropin-releasing hormone receptor (Homo sapiens), sequence (P30968 whole entry, looked up): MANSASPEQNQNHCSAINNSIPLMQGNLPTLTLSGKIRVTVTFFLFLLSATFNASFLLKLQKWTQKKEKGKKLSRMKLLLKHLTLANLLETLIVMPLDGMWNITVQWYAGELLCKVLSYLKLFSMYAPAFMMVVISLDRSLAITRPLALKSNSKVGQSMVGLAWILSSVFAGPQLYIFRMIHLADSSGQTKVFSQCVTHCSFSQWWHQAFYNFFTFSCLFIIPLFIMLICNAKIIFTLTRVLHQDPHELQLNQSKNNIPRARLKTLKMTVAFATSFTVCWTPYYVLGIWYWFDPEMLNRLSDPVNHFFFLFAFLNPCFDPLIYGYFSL
KiSS-1 receptor (Homo sapiens), sequence (Q969F8 whole entry, looked up): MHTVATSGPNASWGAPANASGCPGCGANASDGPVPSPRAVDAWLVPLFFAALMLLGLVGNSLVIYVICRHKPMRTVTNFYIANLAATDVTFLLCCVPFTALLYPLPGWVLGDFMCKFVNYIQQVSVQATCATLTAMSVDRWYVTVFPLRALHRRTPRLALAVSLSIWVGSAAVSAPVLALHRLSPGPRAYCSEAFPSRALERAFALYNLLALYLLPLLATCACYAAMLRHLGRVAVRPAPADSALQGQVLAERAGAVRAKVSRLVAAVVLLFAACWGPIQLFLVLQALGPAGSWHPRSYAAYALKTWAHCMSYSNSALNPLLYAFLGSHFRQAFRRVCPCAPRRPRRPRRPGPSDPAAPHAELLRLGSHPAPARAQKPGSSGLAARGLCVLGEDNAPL
Muscarinic acetylcholine receptor M1 (Homo sapiens), sequence (P11229 whole entry, looked up): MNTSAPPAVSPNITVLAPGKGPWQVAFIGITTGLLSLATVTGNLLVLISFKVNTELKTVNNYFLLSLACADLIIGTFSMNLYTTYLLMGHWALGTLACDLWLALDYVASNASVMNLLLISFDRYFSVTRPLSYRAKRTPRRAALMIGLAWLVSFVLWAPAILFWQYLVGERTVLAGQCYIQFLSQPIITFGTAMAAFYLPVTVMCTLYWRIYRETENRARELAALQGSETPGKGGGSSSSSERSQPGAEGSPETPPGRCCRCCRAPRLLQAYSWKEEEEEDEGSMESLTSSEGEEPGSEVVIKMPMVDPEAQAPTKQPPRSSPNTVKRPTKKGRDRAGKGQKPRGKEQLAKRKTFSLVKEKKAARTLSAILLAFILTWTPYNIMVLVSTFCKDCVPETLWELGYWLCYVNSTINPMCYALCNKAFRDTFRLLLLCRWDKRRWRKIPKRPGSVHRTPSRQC
Beta-2 adrenergic receptor (Homo sapiens), sequence (P07550 whole entry, looked up): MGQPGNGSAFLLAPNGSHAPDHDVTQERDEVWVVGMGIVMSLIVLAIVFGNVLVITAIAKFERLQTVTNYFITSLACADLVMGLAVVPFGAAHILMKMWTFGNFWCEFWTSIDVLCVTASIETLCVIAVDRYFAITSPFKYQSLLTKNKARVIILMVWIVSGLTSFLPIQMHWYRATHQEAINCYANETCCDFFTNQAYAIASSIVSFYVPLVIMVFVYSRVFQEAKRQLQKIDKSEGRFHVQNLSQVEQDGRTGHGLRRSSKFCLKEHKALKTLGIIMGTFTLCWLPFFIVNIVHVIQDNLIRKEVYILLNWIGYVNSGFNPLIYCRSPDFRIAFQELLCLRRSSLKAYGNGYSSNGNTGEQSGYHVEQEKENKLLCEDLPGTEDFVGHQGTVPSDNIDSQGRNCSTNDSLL
5-hydroxytryptamine receptor 2A (Homo sapiens), sequence (P28223 whole entry, looked up): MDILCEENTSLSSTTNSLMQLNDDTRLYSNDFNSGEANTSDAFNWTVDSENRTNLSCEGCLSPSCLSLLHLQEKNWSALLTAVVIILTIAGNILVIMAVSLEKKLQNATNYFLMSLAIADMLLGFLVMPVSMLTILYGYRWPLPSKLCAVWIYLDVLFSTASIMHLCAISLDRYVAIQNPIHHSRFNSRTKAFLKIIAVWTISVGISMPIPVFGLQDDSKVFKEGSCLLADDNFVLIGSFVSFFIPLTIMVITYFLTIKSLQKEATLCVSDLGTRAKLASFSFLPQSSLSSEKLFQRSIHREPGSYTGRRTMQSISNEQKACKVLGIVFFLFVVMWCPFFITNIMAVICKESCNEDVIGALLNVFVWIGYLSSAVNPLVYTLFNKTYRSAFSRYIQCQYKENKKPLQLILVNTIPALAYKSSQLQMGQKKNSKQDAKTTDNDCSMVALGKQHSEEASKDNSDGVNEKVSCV

In the case of `Cc1cccc(N)c1C`, the Potency entry in [1], in test [2], in [3], in test [4], in test [5] and in test [6] was “inactive” each time. Further, the Potency entry in test [7], in test [8], in test [9], in [10], in test [11] and in test [12] was “inactive” each time. Besides, the Potency entry in test [13], in test [14], in [15], in [16], in test [17] and in test [18] was “inactive” each time. Further, the Potency result in test [19] is “inactive”.
As for `Cc1ccc(N)cc1N`, the Potency result in test [1], in test [3], in test [4], in test [5], in [6] and in test [7] was “inactive” each time. In addition, the Potency result in [8], in [9], in [10], in test [11], in test [12] and in [13] was “inactive” in each case. The Potency result in test [14], in test [15], in test [16], in test [20] and in test [18] was “inactive” throughout. In addition, the Potency in test [2] is 26.6 µM (active) and 30.6 µM (active).
With `Brc1ccc(Oc2ccccc2)cc1`, the Potency entry in test [1], in test [3], in test [4], in test [5], in test [6] and in test [7] was “inactive” throughout. The Potency entry in test [8], in test [9], in [10], in [11], in test [12] and in test [13] was “inactive” in each case. Besides, the Potency result in test [14], in test [15], in test [16], in test [17], in test [18] and in test [19] was “inactive” each time. Besides, in test [2], the Potency is 35.2 µM (active) and inactive.
Take `Cl/C=C/CCl`: the Potency entry in test [1], in test [2], in test [3], in [4], in test [5] and in test [6] was “inactive” in each case. The Potency entry in test [7], in test [8], in test [9], in test [10], in test [11] and in test [12] was “inactive” throughout. Besides, the Potency entry in [13], in test [14], in [15], in test [16], in test [20] and in [18] was “inactive” throughout. In test [19], the Potency entry was “inactive”.
Regarding `O=[N+]([O-])CCO`, the Potency entry in [1], in [2], in [3], in test [4], in [5] and in [6] was “inactive” each time. The Potency entry in test [7], in test [8], in [9], in test [10], in [11] and in [12] was “inactive” in each case. Also, the Potency entry in test [13], in test [14], in [15], in [16], in test [20] and in [18] was “inactive” each time. Moreover, the Potency entry in test [19] is “inactive”.
`N#CC(Cl)(Cl)Cl`: the Potency entry in test [1], in test [2], in test [3], in test [4], in test [5] and in test [6] was “inactive” in each case. Also, the Potency result in [7], in test [8], in test [9], in [10], in test [11] and in [12] was “inactive” in each case. Further, the Potency result in test [13], in test [14], in test [15], in test [16], in [20] and in test [18] was “inactive” in each case. For the same compound, the Potency entry in test [19] is “inactive”.
Take `CCCCCBr`: the Potency entry in [1], in test [2], in test [3], in test [4], in test [5] and in [6] was “inactive” each time. The Potency entry in test [7], in test [8], in test [9], in test [10], in test [11] and in test [12] was “inactive” in each case. Besides, the Potency entry in [13], in test [14], in [15], in [16], in [20] and in test [18] was “inactive” each time.
